Structures can show the parent of a compound that is named as a salt.
Tested on: hN + hpA co-culture (H1 iNGN2 human neurons + human primary astrocytes)
Assay: presynaptic density (SYNAPSIN1 puncta per MAP2 neurite area), Z-score vs DMSO controls; higher = more presynaptic puncta (synapse-promoting)
Settings: 3 µM; 72 h
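Note: immunostained co-cultures imaged by high-content microscopy, Z-score per plate against mean and SD of 0.1% DMSO wells, compounds added on differentiation day 18, analysed day 21.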

Row | SMILES | presynaptic density (Z-score)
1 | COc1cc(F)c(F)c(Nc2ccc(I)cc2F)c1NS(=O)(=O)C1(CC(O)CO)CC1 (stereo unspecified) [Refametinib (RDEA119] | 0.433
2 | Cc1ccc(S(=O)(=O)OCC(=O)Nc2ccc(C(=O)O)c(O)c2)cc1 | -0.554
3 | N#CC[C@H](C1CCCC1)n1cc(-c2ncnc3[nH]ccc23)cn1 | 0.202
4 | CCN(Cc1ccncc1)C(=O)C(CO)c1ccccc1 (stereo unspecified) [Tropicamide] | -0.597
5 | Cc1c(Cl)cccc1Nc1ccccc1C(=O)O [Tolfenamic acid] | -0.187
6 | CN(Cc1cnc2nc(N)nc(N)c2n1)c1ccc(C(=O)N[C@@H](CCC(=O)O)C(=O)O)cc1 [Methotrexate] | -0.494
7 | Cc1ccc(NC(=O)C2(c3ccc4c(c3)OC(F)(F)O4)CC2)nc1-c1cccc(C(=O)O)c1 [VX-809 (Lumacaftor)] | -0.6
8 | CC(C=CC(=O)NO)=CC(C)C(=O)c1ccc(N(C)C)cc1 (stereo unspecified) [Trichostatin A (TSA)] | 11.2
9 | CCN(CC)C(=O)/C(C#N)=C/c1cc(O)c(O)c([N+](=O)[O-])c1 [Entacapone] | 0.44
10 | C[S+]([O-])c1ccc(-c2nc(-c3ccc(F)cc3)c(-c3ccncc3)[nH]2)cc1 (stereo unspecified) | -1.11
11 | CC(NC(=O)Cc1cc(F)cc(F)c1)C(=O)NC1C(=O)N(C)c2ccccc2-c2ccccc21 (stereo unspecified) | -0.744
12 | CCn1c(=O)c2c(nc(/C=C/c3ccc(OC)c(OC)c3)n2C)n(CC)c1=O [Istradefylline] | -0.775
13 | Cc1cc(Nc2ncc(Cl)c(Nc3ccccc3S(=O)(=O)C(C)C)n2)c(OC(C)C)cc1C1CCNCC1 | 0.147
14 | Cc1ccc(NC(=O)c2ccc(CN3CCN(C)CC3)cc2)cc1Nc1nccc(-c2cccnc2)n1 [Gleevec (Imatinib)] | -0.283
15 | CC(NC(=O)C(O)c1cc(F)cc(F)c1)C(=O)NC1C(=O)N(C)c2ccccc2-c2ccccc21 (stereo unspecified) | 0.0312
16 | O=C(Nc1cccc(Cl)c1)c1ccccn1 | 0.851
17 | O=C(O)CCc1ccc(NCc2cccc(Oc3ccccc3)c2)cc1 [4-[[(3-Phenoxyphenyl)methyl]amino]benzenepropanoic acid] | -0.812
18 | Cc1ccc(C(=O)N(CCCN)[C@@H](c2nc3cc(Cl)ccc3c(=O)n2Cc2ccccc2)C(C)C)cc1 | -0.26
19 | O=C(c1ccc(F)cc1)N1CCCC(c2nc(-c3ccc(F)cc3)no2)C1 (stereo unspecified) | -0.851
20 | Cc1cc(Nc2cc(N3CCN(C)CC3)nc(Sc3ccc(NC(=O)C4CC4)cc3)n2)n[nH]1 | -2.31
21 | C=C[C@@]1(C)CC(=O)[C@]2(O)[C@@]3(C)[C@@H](O)CCC(C)(C)[C@@H]3[C@H](O)[C@H](OC(C)=O)[C@@]2(C)O1 [Forskolin] | 0.455
22 | COc1cc2c(cc1OC)CN(CCc1ccc(NC(=O)c3cc(OC)c(OC)cc3NC(=O)c3cnc4ccccc4c3)cc1)CC2 [Tariquidar] | -0.47
23 | NS(=O)(=O)c1ccc(NC(=O)Nc2ccc(F)cc2)cc1 | 0.585
24 | Cc1cc(Nc2cc(CN3CCOCC3)c3nc(C)c(Cc4ccc(Cl)cc4F)n3n2)n[nH]1 | -1.8
25 | CC(C)OC(=O)C1=CN(C(=O)c2ccc(F)c(F)c2)CC(C)(C)c2c1[nH]c1ccccc21 | -0.269
26 | CC(C)(C)c1cc(C(C)(C)C)c(NC(=O)c2c[nH]c3ccccc3c2=O)cc1O [Ivacaftor (VX-770)] | 0.324

Row | SMILES | presynaptic density (Z-score)
27 | CN(C)CCc1c[nH]c2ccc(Cn3cncn3)cc12 | -0.227
28 | CCOC(=O)NCCCC(=O)NCCc1ccccc1 | -0.656
29 | O=C(NOCC1CC1)c1ccc(F)c(F)c1Nc1ccc(I)cc1Cl | -0.102
30 | CC1C(=O)OC2C(O)C34C5CC(C(C)(C)C)C36C(OC(=O)C6O)OC4(C(=O)O5)C12O (stereo unspecified) [Ginkgolide B] | -0.504
31 | C[C@@H](O[C@H]1OCCN(Cc2n[nH]c(=O)[nH]2)[C@H]1c1ccc(F)cc1)c1cc(C(F)(F)F)cc(C(F)(F)F)c1 [Aprepitant] | 0.895
32 | Cc1cc([C@@H](C)Nc2ccccc2C(=O)O)c2nc(N3CCOCC3)cc(=O)n2c1 | -0.243
33 | COc1cc(N2CCC(N(C)C)CC2)ccc1Nc1ncc(Cl)c(Nc2ccccc2P(C)(C)=O)n1 | 0.449
34 | Nc1cccc2c1CN(C1CCC(=O)NC1=O)C2=O (stereo unspecified) [Lenalidomide] | 1.39
35 | CC(=O)OCC(=O)NCCCOc1cccc(CN2CCCCC2)c1 | -0.62
36 | N#CSc1cc(SC#N)c(N)nc1N | -0.815
37 | C=CC(=O)N1CCC[C@@H](n2nc(-c3ccc(Oc4ccccc4)cc3)c3c(N)ncnc32)C1 | -0.341
38 | c1ccc(NCc2ccc(CNc3ccccn3)cc2)nc1 | -0.658
39 | CCc1c2c(nc3ccc(OC(=O)N4CCC(N5CCCCC5)CC4)cc13)-c1cc3c(c(=O)n1C2)COC(=O)C3(O)CC (stereo unspecified) [Irinotecan HCl Trihydrate_Selleck] | -0.772
40 | NC1(c2ccc(-c3nc4ccn5c(=O)[nH]nc5c4cc3-c3ccccc3)cc2)CCC1 | -1.01
41 | CC(C)n1c(/C=C/C(O)CC(O)CC(=O)O)c(-c2ccc(F)cc2)c2ccccc21 (stereo unspecified) [Fluvastatin Sodium] | 1.53
42 | O=C(Nc1ccccc1)c1cc([N+](=O)[O-])ccc1Cl | -0.00538
43 | O=C1c2ccccc2-c2n[nH]c3cccc1c23 [Anthra[1-9-cd]pyrazol-6(2H)-one] | 0.183
44 | CCn1c(N)c(C(=O)NC)c(=O)c2ccc(C#CC(C)(O)COC)nc21 (stereo unspecified) | 0.325
45 | O=C(C[S+]([O-])Cc1ccco1)NC/C=C\COc1cc(CN2CCCCC2)ccn1 (stereo unspecified) [Lafutidine] | -0.624
46 | OCCOc1ccc(/C(=C(/CCCl)c2ccccc2)c2ccccc2)cc1 [Ospemifene] | -0.588
47 | CC#CCn1c(N2CCC[C@@H](N)C2)nc2c1c(=O)n(Cc1nc(C)c3ccccc3n1)c(=O)n2C [Linagliptin] | 0.688
48 | O=c1ncccn1[C@@H]1O[C@H](CO)[C@@H](O)[C@H]1O [Zebularine] | -0.579
49 | CNC(=O)c1ccc2cc([C@@]3(O)CCn4cncc43)ccc2c1 [TAK-700 (Orteronel)] | 0.215
50 | O=C(CCCCCCC(=O)Nc1ccc([C@H]2O[C@@H](CSc3nc(-c4ccccc4)c(-c4ccccc4)o3)C[C@@H](c3ccc(CO)cc3)O2)cc1)NO [Tubacin] | 0.79
51 | CC(C)C[C@H](NC(=O)[C@@H](NC(=O)c1cccc(-c2ccccc2)n1)[C@@H](C)O)B(O)O | -3.12
52 | CCOC(=O)N1CCC(=C2c3ccc(Cl)cc3CCc3cccnc32)CC1 [Loratadine] | 1.78

Row | SMILES | presynaptic density (Z-score)
53 | O=S(=O)(c1ccccc1)c1cnc2c(N3CCNCC3)cccc2c1 | -0.943
54 | O=C(Nc1cccc(Cl)c1)Nc1ncc(CCNc2ncnc3ccsc23)s1 [SNS-314 Mesylate] | -0.232
55 | O=C(/C=C/c1cccc(S(=O)(=O)Nc2ccccc2)c1)NO [Belinostat(PXD101)] | 2.26
56 | CCC(=O)NCC[C@@H]1CCc2ccc3c(c21)CCO3 | -1.53
57 | COc1cc2c(cc1Cc1cccc(Cl)c1F)c(=O)c(C(=O)O)cn2[C@H](CO)C(C)C [Elvitegravir (GS-9137] | 0.597
58 | NC(=O)Nc1cc(-c2cccc(F)c2)sc1C(=O)N[C@H]1CCCNC1 | 0.58
59 | CN[C@@H](C)C(=O)N[C@H](C(=O)N1CCC[C@H]1C(=O)Nc1snnc1-c1ccccc1)C1CCCCC1 | -0.107
60 | O=C(O)Cn1nnc(-c2cc(N3CCC(Oc4cc(F)ccc4Br)CC3)no2)n1 | -0.606
61 | Cc1ccc2nc(NC(=O)CSc3nc4c(c(=O)n3-c3ccccc3)SCC4)sc2c1 | -0.234
62 | CC(C)c1noc(N2CCC(COc3ccc(-c4ccc(S(C)(=O)=O)cc4)nc3)CC2)n1 | 0.0886
63 | CCN[C@H]1CN(CCCOC)S(=O)(=O)c2sc(S(N)(=O)=O)cc21 [Brinzolamide] | -0.474
64 | N#Cc1c(O)c2c(-c3ccc(-c4ccccc4O)cc3)csc2[nH]c1=O | -1.26
65 | O=C(Nc1cccnc1)N1CCC(Cc2cccc(Oc3ccc(C(F)(F)F)cn3)c2)CC1 | -1.87
66 | CCCc1nc2c(C)cc(-c3nc4ccccc4n3C)cc2n1Cc1ccc(-c2ccccc2C(=O)O)cc1 | -0.154
67 | CC(C)(Cc1ccc2ccccc2c1)NC[C@@H](O)COc1cccc(Cl)c1C#N | -2.26
68 | CC(C)(C)c1cc(NC(=O)Nc2ccc(-c3cn4c(n3)sc3cc(OCCN5CCOCC5)ccc34)cc2)no1 [AC220 (Quizartinib] | 0.214
69 | CN(C)CCOc1ccc(/C(=C(/CCCl)c2ccccc2)c2ccccc2)cc1 | -0.866
70 | CCN(c1cc(-c2ccc(CN3CCOCC3)cc2)cc(C(=O)NCc2c(C)cc(C)[nH]c2=O)c1C)C1CCOCC1 | -0.342
71 | CN1CC(=O)N2[C@H](c3ccc4c(c3)OCO4)c3[nH]c4ccccc4c3C[C@@H]2C1=O [Tadalafil] | -0.533
72 | CCOC(=O)C1=C(N)Oc2ccc(Br)cc2C1C(C#N)C(=O)OCC (stereo unspecified) | 0.81
73 | O=C(NCCN1CCOCC1)c1ccc(Cl)cc1 | 0.253
74 | CCCCOc1ccc(C(=O)Nc2ccc(F)cc2F)cc1 | 0.219
75 | CC[C@@H]1C(=O)N(C)c2cnc(Nc3ccc(C(=O)NC4CCN(C)CC4)cc3OC)nc2N1C1CCCC1 | -2.32
76 | CC(C)NC[C@@H](C(=O)N1CCN(c2ncnc3c2[C@H](C)C[C@H]3O)CC1)c1ccc(Cl)cc1 | -0.322

Source: the supplement of paper PMC10121225
